# High-throughput results from PubChem BioAssay.
# SSB-PriA inh – K. pneumoniae PriA-SSBct interaction inhibition; AlphaScreen SSBct-PriA binding, biotinylated peptide; inhibition, % at 33 µM; 0.6% of 430,000 active; in the data active means inhibition mostly above about 37%, no sharp cut-off; inactive means mostly below about 20%;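 further: plate controls were negative control peptide for no effect and reference peptide for full effect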
# PrP UTR inh – inhibition of PrP 5' UTR reporter expression | cell-based PrP 5' UTR mRNA reporter, plate reader | 0.35% of 340,000 active | inhibition, % (concentration not given with the values); in the data active means inhibition above about 52%; further: 0 = median of the neutral control wells
# PfHsp40 rescue – compounds rescuing yeast from Plasmodium falciparum HSP40 toxicity; S. cerevisiae expressing PfHsp40, growth rescue, ATP luminescence; growth rescue, % at 12.5 µM; 0.68% of 340,000 active; AID 504582; in the data active means growth rescue above about 28%, passing the limit was not always enough;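 further: yeast W303a lacking pdr1 and pdr3 grown in galactose medium; growth measured after three days at 30 °C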
# MazF activator – activators of E. coli MazEF toxin-antitoxin RNase; P0AE70; FAM/BHQ RNA-DNA oligo cleavage fluorescence, 5 h; activation, % at 20 µM; 0.32% of 350,000 active; in the data active means activation above about 50%
# Target sequence (P0AE70 whole entry, looked up): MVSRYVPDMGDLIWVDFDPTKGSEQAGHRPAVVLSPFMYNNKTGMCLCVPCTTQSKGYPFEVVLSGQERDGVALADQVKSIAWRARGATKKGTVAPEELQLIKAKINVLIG
# PrPC surface inh – cell surface PrPC inhibition, primary TR-FRET screen | TR-FRET read-out | 0.43% of 370,000 active | inhibition, % at 13.8 µM; in the data active means inhibition above about 24%; further: 0% = median of the test wells and 100% = reference compound wells
# * hit, by the source's call; i = inactive; ? = inconclusive; . = no result shown; + = active, no number; ! = not active in a repeat. This is a sample that favours compounds with a hit; in the whole collection about 1.8% have one here.
SMILES,SSB-PriA inh,PrP UTR inh,PfHsp40 rescue,MazF activator,PrPC surface inh
O=C(CN(C(=O)CCC(=O)Nc1ccccn1)c1ccc2c(c1)OCO2)NCc1ccco1,-3,-7,0,4,0
COc1ccc(Br)cc1/C=C\C(=O)NCc1cccnc1,-9,-1,0,-3,-14
CC(=O)Nc1cccc(NC(=S)Nc2cccc3ccccc23)c1,20,-37,0,1,11
CC(C)NC(=O)CSc1nc(Cc2ccccc2)nc2ccccc12,-9,-14,0,3,13
COc1cccc(C(=O)Nc2ccc(Nc3ccc(-n4cccn4)nn3)cc2)c1OC,70*,.,.,.,.
Cc1ccc(C2=CC(c3ccc(N(C)C)cc3)n3nnnc3N2)cc1 (centres undefined),-3,-10,1,64*,1
c1ccc(-c2ccccc2-c2nc(-c3ccncc3)no2)cc1,-7,7,32*,-2,-7
CCCCCn1c(NS(=O)(=O)c2ccc(C)cc2)c(S(=O)(=O)c2ccc(C)cc2)c2nc3ccccc3nc21,67*,.,.,.,.
CCOC(=O)CS(=O)(=O)CC(=O)Nc1ccc([N+](=O)[O-])cc1OC,14,6,0,-12,-20
Cc1ccc2nc(NC(=O)CCC(=O)O)sc2c1,-9,.,.,.,.
Cn1cnc2cc(O)ccc21,-11,.,.,.,.
CN1NC(C(=O)Nc2nc(-c3ccccn3)cs2)=CCC1=O,124*,.,.,.,.
Cc1ccccc1NC(=O)CN1C(=O)NC(C)(c2ccc3c(c2)OCO3)C1=O (centres undefined),-9,-14,35*,3,-2
CCn1c2ccc(OC)cc2c2nc3ccccc3nc21,-67,.,.,18,-11
CC(NC(=O)c1ccc(Br)cc1)c1ccc2c(c1)CCCC2 (centres undefined),-11,-27,137*,10,-2
NC(=O)c1cc(S(=O)(=O)NCCCc2ccccc2)cs1,49*,-14,-1,5,6
CCCc1cc(C(=O)NNC(=S)NCC2CCCO2)cs1 (centres undefined),-1,-13,69*,-2,-1
Cc1cc(F)ccc1S(=O)(=O)Nc1nc2ccccc2nc1Cl,-2,-17,0,-15,11
COc1ccc(NC(=O)c2sc3nc(-c4cccnc4)ccc3c2N)cc1,-4,-3,1,-13,-1
CCOC(=O)c1ccc(N2C(=O)CC(N3CCN(Cc4ccccc4)CC3)C2=O)cc1 (centres undefined),-28,4,0,1,1
Cc1cc(C)c2c(n1)CCCN2,0,.,.,.,.
CC(=O)c1ccc(-c2cccc(-c3nc4ccccn4c3NC3CCCCC3)c2)cc1,41*,-19,?,-6,12
O=C1c2ccccc2C(=O)c2c(O)c(O)cc(O)c21,22,1,179*,-13,-27
Cc1cc(C)n(-c2nc3ccccc3c3nc(C)nn23)n1,104*,-16,0,-13,-2
O=C1C=C(O)c2[nH]c(=O)ccc2C1=O,-12,52,-1,1,-34
SMILES,SSB-PriA inh,PrP UTR inh,PfHsp40 rescue,MazF activator,PrPC surface inh
C=CCn1c2ccccc2c(=O)c2cc(C#Cc3ccccn3)ccc21,-12,-55,29*,-6,-13
Nc1c(C(=O)C2CC2)sc2nc(-c3cccs3)cc(C(F)(F)F)c12,-8,-13,0,+,7
O=C(CCc1ccccc1F)Nc1ccc(CC(=O)NC2CC2)cc1,-3,.,.,.,.
O=C(NCCO)C(=O)c1c(-c2ccc(Cl)cc2)cc2ccccn12,-3,-21,2,8,-11
Nc1[nH]c(C(=O)c2ccccc2)c(-c2ccc(Cl)cc2)c1C(=O)c1c[nH]c2cc(F)ccc12,.,.,.,.,-7
O=C(NCCn1ccc2ccccc21)C1CCCCC1,-2,-30,0,15,5
CN(CC(=O)Nc1ccc(F)cc1)C(=O)COC(=O)CNC(=O)c1sc2ccccc2c1Cl,-8,-6,0,70*,6
COc1ccc(C)c2sc(N(CCCn3ccnc3)C(=O)Cc3ccccc3)nc12,33*,.,.,.,.
O=C(Oc1c(CN2CCOCC2)cc(Cl)c2cccnc12)c1ccc(F)cc1,88*,-13,-1,-1,1
CCOC(=O)C1=CN(Cc2cccc(-c3cccnc3)c2)S(=O)(=O)N(C)C1C (centres undefined),-9,-11,2,3,-1
Cc1ccc(C(=O)CSc2nc(C(C)C)nc3ccccc23)cc1,-19,-15,-2,3,8
COc1ccc(CNC(=O)Nc2ccc3c(c2)c(=O)n(C)n3Cc2cccc(C(F)(F)F)c2)cc1,.,.,.,.,23
Cc1ccc(CNC(=O)CCn2cc(-c3ccc(C)cc3)nc2CCN)cc1,20,-23,40*,3,-3
Cc1ccc(-c2c3c([nH]c(=S)c2C#N)CCCC3)o1,-18,-76,1,88*,-5
O=[N+]([O-])c1cccc(/C=C/c2nc(C=Nc3ccccc3)c(O)o2)c1,-16,-41,0,133*,-9
C=CCc1ccc(OCC(O)COc2ccc(CC=C)cc2OC)c(OC)c1,-20,-4,46*,-7,-4
Cc1nn(-c2ccccc2)c(N2CCCC2)c1C=NNc1ccc(S(N)(=O)=O)cc1[N+](=O)[O-],80*,.,.,.,.
O=C(N/N=C/C(Cl)=C/c1ccc([N+](=O)[O-])cc1)C(=O)Nc1ccccc1C(=O)O,i,-10,2,-24,1
Cc1ccc(S(=O)(=O)n2nc(C)c(S(=O)(=O)N3CCCCC3)c2C)cc1,10,-13,-1,4,-2
COc1ccc(-n2nnc(C(=O)NCc3ccccc3C(F)(F)F)c2-c2cccnc2)cc1,-9,.,.,.,.
O=C1c2ccccc2C(O)(c2ccccc2)N1c1ccc([N+](=O)[O-])cc1Cl (centres undefined),-6,-14,205*,0,-4
CCOc1ccc(NC(=O)Cc2ccccc2)c([N+](=O)[O-])c1,43*,-20,0,2,-17
CN(CC(=O)Nc1cccc(F)c1)CC(=O)Nc1cc(S(=O)(=O)N2CCOCC2)ccc1Cl,-11,-28,0,3,5
Cn1nccc1C(=O)Nc1nc(-c2ccccn2)cs1,97*,.,.,.,.
CCN1C[C@@H]2[C@@H]3C(=O)N(Cc4ccccc4)C(=O)[C@@H]3[C@](CC)(C1=O)N2C(=O)c1ccc(Cl)cc1,.,.,.,.,-3
Nc1c(N)c2cccnc2c2ncccc12,95*,.,.,.,.
Cc1ccc(C(C#N)c2ccc3c(C(F)(F)F)cc(C(F)(F)F)nc3n2)cc1 (centres undefined),30,-5,1,5,-5
O=C(Nc1nc(-c2ccccn2)cs1)c1cccc(F)c1,120*,.,.,.,.
O=C(O)/C(=C\c1ccccc1OC(F)F)c1ccc(-c2ccccc2)cc1,-4,-9,1,5,-1
